We go through 10 molecules from PubChem BioAssay (NCI).

Compounds without any hit were thinned out: in the full panel of roughly 79,000, 15% have a hit. Values without a mark were called inactive. The source made the active and inactive calls. Cut-off read from the data, not from the text of the source: active = growth inhibition above about 70%; inactive = the rest.

Test [1] is described as follows: NCI Yeast Anticancer Drug Screen. Data for the rad50 strain (AID 155).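 Note: 0% = growth of vehicle-only cultures of the same strain.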 Conditions: S. cerevisiae rad50 strain growth inhibition, hits give high values. Summed up: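 Inhibition values express reduced yeast growth in compound-treated cultures relative to vehicle-treated controls.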
Test [2] is described as follows: NCI Yeast Anticancer Drug Screen. Data for the mec2-1 strain (AID 157). To be noted: S. cerevisiae mec2-1 strain, hits give high values. Summed up:
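mec2-1 yeast strain, carrying an alteration in DNA damage repair or cell cycle control, was exposed to compounds; growth inhibition was measured relative to vehicle-treated controls.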

Test [3] is described as follows: NCI Yeast Anticancer Drug Screen. Data for the sgs1 mgt1 strain (AID 161).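 Note: 0% = growth of cultures given vehicle only.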 Conditions: S. cerevisiae sgs1 mgt1 strain, hits give high values. A digest of the protocol:
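Yeast cells carrying a defined DNA-repair defect were exposed to test compounds. Growth inhibition was measured relative to vehicle-treated controls.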

Test [4] in a line: NCI Yeast Anticancer Drug Screen. Data for the cln2 rad14 strain (AID 165).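 Note: 0% = growth equal to vehicle treated cultures.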 Conditions: S. cerevisiae cln2 rad14 strain, hits give high values. A digest of the protocol:
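Yeast carrying cln2 and rad14 alterations (cell cycle control and DNA damage repair) were exposed to compounds. Growth inhibition was measured against vehicle-treated controls.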

Test [5] is described as follows: NCI Yeast Anticancer Drug Screen. Data for the bub3 strain (AID 167). To be noted: S. cerevisiae bub3 mutant strain, hits give high values. A digest of the protocol:
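Steps: expose the mutant yeast strain to compound; grow alongside vehicle-treated cultures; measure growth; express inhibition against the vehicle cultures.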

Test [6] is described as follows: NCI Yeast Anticancer Drug Screen. Data for the mlh1 rad18 strain (AID 175). Conditions: S. cerevisiae mlh1 rad18 strain growth inhibition, hits give high values. A digest of the protocol:
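Growth inhibition of the yeast strain was measured after compound exposure and expressed relative to vehicle-treated controls. The strain carries defined defects in DNA damage repair.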

Where [7] appears, read: at 5.0 µM (retest, dose inferred, filed as 0.5).
[8] abbreviates: at 50.0 µM (retest, dose inferred, filed as 5.0).

Take `COc1cccc2c1C(=O)c1c(O)c3c(c(O)c1C2=O)C[C@@](O)(/C(C)=N\NC=O)C[C@@H]3OC1CC(N)C(O)C(C)O1` (stereo not given in full): the growth inhibition in test [1] (setting [7]) is -3%; in test [1] (setting [8]), 86% (active); in test [1] (at 50.0 µM), 75% (active); in test [2] (setting [7]) it was -1%; in test [2] (setting [8]) it was 45%; in test [2] (at 50.0 µM) it was 49.5%. Moreover, the growth inhibition in test [3] (setting [7]) was -4%; in test [3] (setting [8]), 38%; in test [3] (at 50.0 µM), 72.7% (active); in test [4] (setting [7]), 8%; in test [4] (setting [8]), 51%; in test [4] (at 50.0 µM), 39.9%. The growth inhibition was 17% in test [5] (setting [7]); 84% (active) in test [5] (setting [8]); 76.5% (active) in test [5] (at 50.0 µM); 4% in test [6] (setting [7]); 90% (active) in test [6] (setting [8]); 76% (active) in test [6] (at 50.0 µM).

For the molecule `O=C(O)C1CCCCC1.[Ag]`, the growth inhibition in test [1] (setting [7]) is 43%; in test [1] (setting [8]), 99% (active); in test [1] (at 50.0 µM), 90.3% (active); in test [2] (setting [7]) it was 42%; in test [2] (setting [8]), 99% (active); in test [2] (at 50.0 µM), 92% (active). Moreover, the growth inhibition in test [3] (setting [7]) was 99% (active); in test [3] (setting [8]) it was 99% (active); in test [3] (at 50.0 µM), 93.2% (active); in test [4] (setting [7]), 99% (active); in test [4] (setting [8]), 99% (active); in test [4] (at 50.0 µM), 91% (active). For the same molecule, the growth inhibition in test [5] (setting [7]) is 99% (active); in test [5] (setting [8]), 100% (active); in test [5] (at 50.0 µM), 90.6% (active); in test [6] (setting [7]), 34%; in test [6] (setting [8]) it was 100% (active); in test [6] (at 50.0 µM) it was 90.5% (active).

In the case of `NC(=S)Nc1ccccc1O`, the growth inhibition is 6% in test [1] (setting [7]); 43% in test [1] (setting [8]); 50.5% in test [1] (at 50.0 µM); -10% in test [2] (setting [7]); 19% in test [2] (setting [8]); 50.9% in test [2] (at 50.0 µM). Besides, the growth inhibition was 6% in test [3] (setting [7]); 15% in test [3] (setting [8]); 40.9% in test [3] (at 50.0 µM); 0% in test [4] (setting [7]); 21% in test [4] (setting [8]); 8.25% in test [4] (at 50.0 µM). For the same molecule, the growth inhibition in test [5] (setting [7]) is 17%; in test [5] (setting [8]), 72% (active); in test [5] (at 50.0 µM), 80.3% (active); in test [6] (setting [7]), 14%; in test [6] (setting [8]), 46%; in test [6] (at 50.0 µM), 59.2%.

With `ClCC1CSC2(CCCCC2)O1` (stereo not given), the growth inhibition in test [1] (setting [7]) is 16%; in test [1] (setting [8]) it was 3%; in test [1] (at 50.0 µM), 21.5%; in test [2] (setting [7]), 10%; in test [2] (setting [8]) it was -16%; in test [2] (at 50.0 µM), 20.9%. For the same molecule, the growth inhibition in test [3] (setting [7]) was 7%; in test [3] (setting [8]), -8%; in test [3] (at 50.0 µM), 27.1%; in test [4] (setting [7]), 15%; in test [4] (setting [8]), 32%; in test [4] (at 50.0 µM) it was 13.7%. In addition, the growth inhibition in test [5] (setting [7]) was -13%; in test [5] (setting [8]) it was -9%; in test [5] (at 50.0 µM) it was 31.6%; in test [6] (setting [7]) it was -17%; in test [6] (setting [8]), -23%; in test [6] (at 50.0 µM), 27.5%.

Turning to `COc1ccccc1/C=C1\NC(=S)N(/C=C2\C(=O)Oc3ccccc3C2=O)C1=O`, the growth inhibition in test [1] (setting [7]) is 8%; in test [1] (setting [8]) it was 32%; in test [1] (at 50.0 µM), 73.2% (active); in test [2] (setting [7]), -7%; in test [2] (setting [8]), 25%; in test [2] (at 50.0 µM) it was 29.9%. In addition, the growth inhibition in test [3] (setting [7]) is -6%; in test [3] (setting [8]) it was 38%; in test [3] (at 50.0 µM) it was 73% (active); in test [4] (setting [7]) it was -9%; in test [4] (setting [8]), 47%; in test [4] (at 50.0 µM), 64.7%. For the same molecule, the growth inhibition was -27% in test [5] (setting [7]); 37% in test [5] (setting [8]); 79.1% (active) in test [5] (at 50.0 µM); 9% in test [6] (setting [7]); 50% in test [6] (setting [8]); 85.9% (active) in test [6] (at 50.0 µM).

As for `O=C1CCC(Cc2ccc(C(F)(F)F)cc2)C(=O)N1` (stereo not given), the growth inhibition is -3% in test [1] (setting [7]); 7% in test [1] (setting [8]); 1.65% in test [1] (at 50.0 µM); -1% in test [2] (setting [7]); 3% in test [2] (setting [8]); 22.1% in test [2] (at 50.0 µM). The growth inhibition in test [3] (setting [7]) is 2%; in test [3] (setting [8]), 92% (active); in test [3] (at 50.0 µM) it was 95.8% (active); in test [4] (setting [7]), -3%; in test [4] (setting [8]), 5%; in test [4] (at 50.0 µM), -42.7%. Besides, the growth inhibition in test [5] (setting [7]) was -2%; in test [5] (setting [8]), -2%; in test [5] (at 50.0 µM) it was -52.6%; in test [6] (setting [7]) it was -4%; in test [6] (setting [8]), 3%; in test [6] (at 50.0 µM), 6.6%.

In the case of `O=[N+]([O-])c1ccccc1NC1CCN(CCCC2(c3ccc(F)cc3)OCCO2)CC1`, the growth inhibition in test [1] (setting [7]) was 11%; in test [1] (setting [8]), 96% (active); in test [1] (at 50.0 µM), 99% (active); in test [2] (setting [7]), 7%; in test [2] (setting [8]), 94% (active); in test [2] (at 50.0 µM) it was 98% (active). Further, the growth inhibition in test [3] (setting [7]) was 16%; in test [3] (setting [8]) it was 99% (active); in test [3] (at 50.0 µM), 98.6% (active); in test [4] (setting [7]) it was 9%; in test [4] (setting [8]), 94% (active); in test [4] (at 50.0 µM), 93.3% (active). In addition, the growth inhibition in test [5] (setting [7]) was 10%; in test [5] (setting [8]), 97% (active); in test [5] (at 50.0 µM), 41.4%; in test [6] (setting [7]), 11%; in test [6] (setting [8]), 94% (active); in test [6] (at 50.0 µM), 98.7% (active).

Regarding `CCCCNC(=O)OCc1c(COC(=O)NCCCC)c(-c2ccc(Cl)c(Cl)c2)n2c1CCC2`, the growth inhibition was 33% in test [1] (setting [7]); 98% (active) in test [1] (setting [8]); 26.6% in test [1] (at 50.0 µM); 27% in test [2] (setting [7]); 99% (active) in test [2] (setting [8]); 7.3% in test [2] (at 50.0 µM). Also, the growth inhibition was 48% in test [3] (setting [7]); 99% (active) in test [3] (setting [8]); 31.2% in test [3] (at 50.0 µM); 53% in test [4] (setting [7]); 98% (active) in test [4] (setting [8]); 70% in test [4] (at 50.0 µM). Besides, the growth inhibition in test [5] (setting [7]) is 56%; in test [5] (setting [8]), 98% (active); in test [5] (at 50.0 µM), 4.4%; in test [6] (setting [7]), 25%; in test [6] (setting [8]) it was 98% (active); in test [6] (at 50.0 µM), 31.8%.

For `NC1=C(O)C(=O)C(c2c3ccccc3cc3ccccc23)O1` (stereo not given), the growth inhibition is 16% in test [1] (setting [7]); 98% (active) in test [1] (setting [8]); 98.2% (active) in test [1] (at 50.0 µM); 17% in test [2] (setting [7]); 98% (active) in test [2] (setting [8]); 98% (active) in test [2] (at 50.0 µM). The growth inhibition in test [3] (setting [7]) was 8%; in test [3] (setting [8]), 98% (active); in test [3] (at 50.0 µM), 97.8% (active); in test [4] (setting [7]), 7%; in test [4] (setting [8]), 95% (active); in test [4] (at 50.0 µM), 95.9% (active). The growth inhibition in test [5] (setting [7]) is 16%; in test [5] (setting [8]) it was 98% (active); in test [5] (at 50.0 µM) it was 97.3% (active); in test [6] (setting [7]), 4%; in test [6] (setting [8]), 98% (active); in test [6] (at 50.0 µM), 97.5% (active).

As to `CCOc1ccc(/C=C2\NC(=S)N(/C=C3\C(=O)Oc4ccccc4C3=O)C2=O)cc1`, the growth inhibition is 77% (active) in test [1] (setting [7]); 91% (active) in test [1] (setting [8]); -16.1% in test [1] (at 50.0 µM); 6% in test [2] (setting [7]); 71% (active) in test [2] (setting [8]); -28.6% in test [2] (at 50.0 µM). Besides, the growth inhibition in test [3] (setting [7]) was -30%; in test [3] (setting [8]), 58%; in test [3] (at 50.0 µM), 0.45%; in test [4] (setting [7]), -14%; in test [4] (setting [8]), 70% (active); in test [4] (at 50.0 µM), -39.2%. Also, the growth inhibition in test [5] (setting [7]) was -31%; in test [5] (setting [8]) it was 76% (active); in test [5] (at 50.0 µM), -23.9%; in test [6] (setting [7]), 11%; in test [6] (setting [8]), 94% (active); in test [6] (at 50.0 µM) it was -8.6%.
